In the library only some 8.1% were active in any assay of this set; here they are far more common.
MCF10A rerep: induces DNA re-replication in MCF 10a normal breast cells; Potency, µM (highest dose often 46.1 µM), for inactives: at the highest dose activity, positive = re-replication, hits mostly activators; 350,000 tested, 2.9% active; MCF 10A DNA re-replication, Hoechst nuclear intensity, 48 h; note: % of control where 0% means no effect; nearly all actives have a fitted effect of over 50% in size
ELG1 DNA repair: ELG1-dependent DNA repair inhibition | HEK293T ELG1-luciferase reporter, luminescence, 16 h; DNA damage induced by 5-fluorouridine | Potency, µM (highest dose often 46.1 µM), for inactives: at the highest dose activity change, negative = inhibition, actives largely listed as inhibitors | 330,000 tested, 2.3% active | AID 504467; note: % is set by controls: 0 for no effect and ±100 for the full control effect; nearly all actives have a fitted effect of over 55% in size
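Overnight (16 hr) co-exposure of 2,000 cells/well to 5-fluorouridine and compound at 37 °C preceded detection. Luciferase was quantified via ONE-Glo luminescence; loss of signal denotes inhibition.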
KB-V1 cytotox: KB-V1 MDR subline cytotoxicity; KB-V1 MDR cells viability, CellTiter-Glo, 72 h; Potency, µM (titrated, usually from 46.1 µM), actives largely listed as cytotoxic; 400,000 tested, 3.4% active; note: % is set by controls: 0 for no effect and ±100 for the full control effect; nearly all actives have a fitted effect of over 60% in size
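In this primary screen, KB-V1 cells overexpressing P-gp are incubated with library compounds (lowest to highest concentration) for 72 h at 37 degrees C before a luminescent ATP viability read.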
KB-3-1 tox: KB-3-1 parental cell cytotoxicity | KB-3-1 viability, CellTiter-Glo ATP luminescence, 72 h | Potency, µM (series often up to 46.1 µM), usual class: cytotoxic | 400,000 tested, 1.4% active | AID 1347075; note: % is set by controls: 0 for no effect and ±100 for the full control effect; nearly all actives have a fitted effect of over 60% in size
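Viability of parental KB-3-1 cells, measured by CellTiter-Glo luminescence, followed a 72 h incubation at 37 °C with pinned compounds in phenol-red-free DMEM containing 10% FBS.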
SW480 rerep: induces DNA re-replication in SW480 colon adenocarcinoma cells. SW480 DNA re-replication, Hoechst DNA content imaging, 48 h. Potency, µM (doses to about 46.1 µM), without a hit: top-dose re-replication activation, actives largely listed as activators. 340,000 tested, 1.8% active; note: % of control where 0% means no effect; nearly all actives have a fitted effect of over 55% in size
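Compounds, transferred as 23 nL by pin tool, were incubated with cells for 48 hr; DNA content per nucleus was then quantified by Hoechst staining and fluorescence plate imaging.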
Active calls of the source: *; i = inactive; ? = inconclusive; . = not tested or not shown; ! = not confirmed by another sample; [ ] = remark or other dose. Calls come from the whole dose curve; as a rule, active = well fitted curve in the direction sought with a large enough effect; inconclusive = small, poorly fitted or top-dose-only effect, or another doubt; inactive = no such curve, though single readings can be large; an effect the other way counts as inactive or inconclusive. Potency is the fitted concentration of half-maximal effect.

SMILES	MCF10A rerep	ELG1 DNA repair	KB-V1 cytotox	KB-3-1 tox	SW480 rerep
Cc1nc2ncccn2c1-c1csc(Nc2ccc(O)cc2)n1	28%	?	i	15µM*	8%
Cc1cccc(CCN(C(=O)c2snc(C(N)=O)c2N)C(C(=O)NCC2CCCO2)c2ccc(F)cc2)c1 (stereo not drawn)	?	-17%	21µM*	i	?
Cc1ccc(-c2csc(/C=C3/SC(C)C(=O)N3CC(=O)Nc3ccccc3F)n2)cc1 (stereo not drawn)	21µM*	.	i	i	?
COc1ccc(C(=O)Nc2sc(C)c(-c3ccccc3)c2C#N)cc1OC	?	26µM*	?	i	-10%
Cc1c(CC(=O)O)c(=O)oc2c(C)c3occ(-c4ccc(Br)cc4)c3cc12	?	16%	i	i	-9%
COC(=O)c1cccc(S(=O)(=O)N2CCC(C)CC2)c1	4%	3%	21µM*	i	-3%
CCc1ccc(S(=O)(=O)Nc2ccc3c(c2)n(C)c(=O)c(=O)n3C)cc1	.	.	i	i	.
Oc1c(C(c2cccc(Br)c2)N2CCCC2)sc2nc(-c3ccco3)nn12 (stereo not drawn)	.	.	i	i	.
COc1ccc(NC(=O)CSc2nnc(Cc3cccs3)n2-c2ccc(C)cc2)cc1	7%	?	i	i	4%
CCCCn1c(CN2CCN(C(=O)OCC)CC2)nc2c1c(=O)n(C)c(=O)n2C	8%	?	13µM*	?	-7%
Cc1ccc(S(=O)(=O)Nc2cccnc2Oc2ccc(Cl)cc2)cc1	1%	8%	i	i	-9%
O=[N+]([O-])c1cc(Cl)ccc1N1CCCC1	2%	14%	i	i	3%
O=C(CN1CCN(C(c2ccccc2)c2ccccc2)CC1)NC(=O)NCc1ccco1	5%	0%	2.3µM*	i	?
O=S(c1ccc2ccccc2c1)c1cnns1 (stereo not drawn)	13µM*	2%	?	i	?
O=C(/C=C/c1ccccc1[N+](=O)[O-])N1CCN(c2ccc(F)cc2)CC1	2%	17%	i	i	6%
C=CCc1cccc(/C=N/NC(=O)CNc2cccc3ccccc23)c1O	?	2%	i	?	?
CN(C)S(=O)(=O)n1cc(/C=C(\NC(=O)c2ccccc2Cl)C(=O)NCCCn2ccnc2)c2ccccc21	?	21µM*	?	i	-44%
Cc1ccccc1CN1CCN(c2ccc(S(=O)(=O)N3CCCC3)cn2)CC1	?	-8%	9.2µM*	?	5%
Cc1ccc(C(=O)Nc2cccc3ccccc23)o1	?	.	i	i	5.2µM*
CC(=O)Nc1cccc(-c2csc(Nc3cc(C)ccn3)n2)c1	0%	?	23µM*	i	-6%
CC(C)N1C/C(=C/c2ccsc2)C(=O)/C(=C/c2ccsc2)C1	8.2µM*	18µM*	?	15µM*	9.2µM*
CCc1ccc(C(C)NC(=O)c2cc(C)oc2C)cc1 (stereo not drawn)	?	-7%	i	i	17%
c1ccc(-c2nc(-n3ccnc3)nc(-n3ccnc3)n2)cc1	?	?	?	i	8%
COc1ccc(CC(=O)Nc2cccc(SC)c2)cc1OC	-1%	5.2µM*	15µM*	?	-3%
COc1ccc(C(=O)Nc2ccccc2-c2ccccc2)cc1Cl	15%	0%	i	i	-2%
SMILES	MCF10A rerep	ELG1 DNA repair	KB-V1 cytotox	KB-3-1 tox	SW480 rerep
Cc1cc(C)nc(NC(=O)c2ccc(C)c(C)c2)n1	-1%	?	i	i	-8%
Fc1ccc(CNC(=S)Nc2cccc(C(F)(F)F)c2)cc1	23%	?	21µM*	?	0%
CCOC(=O)c1oc2ccc(CNC3CCCCC3)c(Cl)c2c1C	16µM*	-10%	i	i	?
CC(=O)Nc1ccc(C2=NN(c3ccccc3)C(c3cccs3)C2)cc1 (stereo not drawn)	?	-2%	i	i	12µM*
COc1ccccc1NCC(=O)N/N=C/c1c(O)ccc2ccccc12	?	?	i	?	3.3µM*
CN(c1ccccc1)S(=O)(=O)c1cccc(NC(=O)COc2ccccc2)c1	0%	?	i	i	7%
O=C(CN1C(=O)c2cccc3cccc1c23)N1CCN(c2ccc(F)cc2)CC1	11µM*	?	i	i	?
O=C(CN1CCN(Cc2ccccc2)CC1)N/N=C/c1ccco1	27%	15%	i	i	-11%
O=C(NC1CCCC1)c1ccc(CSc2nc3ccncc3n2Cc2ccccc2F)cc1	.	.	i	i	.
CC(C)[C@H](N)C(=O)NC[C@H]1O[C@@H](n2cnc3c(N)ncnc32)[C@H](O)[C@@H]1O	20%	3%	i	i	-22%
O=C(NCCc1ccccc1)c1cccc2c1C(=O)c1ccc(N3CCOCC3)cc1S2(=O)=O	3%	-15%	i	i	0%
O=C(CSc1nnc(-c2ccco2)o1)NC(=O)Cc1ccccc1	-4%	0%	i	i	1%
CCOc1ccc(OCc2ccc(C(=O)Nc3cccnc3)o2)cc1	7%	-2%	?	i	11%[9.22 µM]
COc1ccccc1C(=O)COC(=O)c1ccc(N(C)C)cc1	15%	?	?	i	1%
O=C(/C(=C/c1ccc(Cl)cc1)c1nc2ccccc2[nH]1)c1ccccc1	6.5µM*	?	?	5.2µM*	5.2µM*
CN(c1ccccc1)c1nc(N2CCCC2)nc(-n2ccnc2)n1	?	?	i	i	-9%
CCOc1cc(CN2CCCC(N3CCN(c4ccc(F)cc4)CC3)C2)ccc1OC (stereo not drawn)	4.1µM*	0%	i	i	-47%
CCCOc1cccc(C(=O)N(Cc2ccc(OC)c(OC)c2)C2CCS(=O)(=O)C2)c1 (stereo not drawn)	-2%	?	16µM*	i	-1%
CCn1c(=O)cc(SCC(=O)Nc2cccnc2)c2ccccc21	-5%	?	i	i	-14%
COc1ccc(-c2cc(C(F)(F)F)nc(NCc3ccco3)n2)cc1OC	13%	?	2.3µM*	i	4%

Assay outcomes deposited in PubChem by National Center for Advancing Translational Sciences (NCATS).
